Source: PubChem BioAssay AID1259319 (Sanford-Burnham Center for Chemical Genomics, 2017)
Screen size: about 3,000 compounds; about 1,800 (60%) were called active. The set was probably picked from earlier hits. The list is a sample of the results. A number with no mark means an inactive call.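 How the source made its calls: active means activation at or above a set limit, or at least 3 SD above the negative control mean; inactive means the rest.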

target: Nuclear receptor subfamily 1 group D member 1 (Homo sapiens) (UniProt P20393); experiment: modulators of Rev-erb alpha DNA binding, confirmation, biochemical, FITC-DNA, fluorescence polarization, single point (AID 1259319); settings: 90 min, at 25 µM, active compounds read high;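 further: 0% = 35 nM protein with DMSO and 100% = 750 nM protein high control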
Sequence (P20393 whole entry, looked up): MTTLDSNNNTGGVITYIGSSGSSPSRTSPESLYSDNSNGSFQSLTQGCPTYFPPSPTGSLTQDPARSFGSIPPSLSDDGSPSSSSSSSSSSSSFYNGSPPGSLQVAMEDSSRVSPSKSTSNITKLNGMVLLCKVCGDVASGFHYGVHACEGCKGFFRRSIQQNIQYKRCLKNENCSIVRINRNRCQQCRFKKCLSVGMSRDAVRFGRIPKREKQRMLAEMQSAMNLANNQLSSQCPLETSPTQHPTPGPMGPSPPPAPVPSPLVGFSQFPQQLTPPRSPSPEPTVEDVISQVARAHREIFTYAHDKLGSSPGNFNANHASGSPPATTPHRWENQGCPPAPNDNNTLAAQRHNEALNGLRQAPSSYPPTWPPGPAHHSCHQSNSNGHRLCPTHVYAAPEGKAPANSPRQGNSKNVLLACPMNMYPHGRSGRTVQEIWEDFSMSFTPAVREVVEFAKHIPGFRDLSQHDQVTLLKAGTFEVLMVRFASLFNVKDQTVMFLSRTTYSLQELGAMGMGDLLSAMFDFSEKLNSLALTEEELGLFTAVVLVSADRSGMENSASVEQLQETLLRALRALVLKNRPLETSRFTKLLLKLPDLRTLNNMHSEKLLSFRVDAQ

Row | Structure (SMILES) | activation
1 | Cc1nc2nc(SCC(=O)Nc3cccc(F)c3)[nH]c2cc1Br | 20% (active)
2 | CN(C)c1ccc(/C=C2\NC(=S)N(Cc3ccccc3)C2=O)cc1 | 37.3% (active)
3 | O=C(CCn1c(=S)[nH]c2cc3c(cc2c1=O)OCO3)NCc1ccc(Cl)cc1 | 9.29%
4 | CC(C)C(C)NC(=O)COc1nc2ccccc2nc1N(C)C1CCCCC1 (centres undefined) | 7.89%
5 | Cc1c(-c2ccccc2)nc(N)c(C#N)c1-c1cccs1 | 16.4%
6 | COC(=O)c1cccc(Cn2ccc3ccc(-c4ccc5ccn(C(=O)C6CCCCC6)c5c4)cc32)c1 | 43.5% (active)
7 | Cc1ccc(-n2nc3cc(C)c(NC(=O)c4cccnc4)cc3n2)cc1 | 0.139%
8 | COc1ccc(-c2csc(NC(=O)c3ccc(N4C(=O)CCC4=O)cc3)n2)cc1OC | 16.5%
9 | CN(C)S(=O)(=O)c1ccc(N2CCCC2)c(C(=O)Nc2ccc(Br)cc2F)c1 | 10.4%
10 | Cc1cc(C)c(/C=C2\C(=O)Nc3ccccc32)[nH]1 | 32.5% (active)
11 | COc1ccc(C)cc1Nc1nc(C)nc2c1oc1ccccc12 | 28.2% (active)
12 | Cc1ccc(C(=O)Nc2nnc(-c3cccs3)s2)cc1C | -3.7%
13 | CCn1c(SCC(=O)Nc2cccc(F)c2)nnc1-c1cc2cc(Br)ccc2o1 | 26.2% (active)
14 | CCN1C(=O)/C(=C\N2CCN(c3cccc(Cl)c3)CC2)SC1=S | 204% (active)
15 | CCOC(=O)c1ccc(NC(=S)Nc2cc(C)cc(C)n2)cc1 | 4.33%
16 | COC(=O)c1cccc(Cn2ccc3ccc(-c4ccc5ccn(C(=O)c6ccccc6C)c5c4)cc32)c1 | 89.9% (active)
17 | Cn1c(=NC(=O)c2ccc3c(c2)OCCO3)sc2cc(S(C)(=O)=O)ccc21 | 12.7%
18 | CCOC(=O)c1ccc(NC(=O)c2c(NCc3ccccc3)[nH]c(=O)[nH]c2=O)cc1 | 1.79%
19 | COc1cccc(-c2ccc(C#N)c(SCC(=O)NCCc3ccc(Cl)cc3)n2)c1 | 13.2%
20 | CCOc1ccc2nc(Cl)c(C3CC(c4ccccc4)=NN3C(=O)c3cccs3)cc2c1 (centres undefined) | -0.503%

Row | Structure (SMILES) | activation
21 | Cc1ccc(NS(=O)(=O)c2cc3c(cc2Br)NC(=O)CO3)cc1C | 5.15%
22 | COc1ccc2[nH]c(C(=O)Nc3ccccc3Cl)cc2c1 | 30.5% (active)
23 | COc1ccc(CCNC(=O)CSc2nc(-c3ccc(OC)c(OC)c3)ccc2C#N)cc1 | 37% (active)
24 | CC(=O)c1cc(C#N)c(SCC(=O)Nc2nccs2)nc1C | 29% (active)
25 | COc1ccc(Cc2nnc(NC(=O)c3ccc(OC)cc3OC)s2)cc1 | 9.03%
26 | Cc1nonc1NC(=O)CSc1nc2ccccc2cc1C#N | 39.8% (active)
27 | COC(=O)c1c(NC(C)=O)sc(C(=O)Nc2ccccc2OC)c1C | 9.45%
28 | Cn1c(=O)n(C)c2cc(/C=N/NC(=O)c3cccc(Br)c3)ccc21 | 8.29%
29 | CCCCNC(=O)CSc1nc2n[nH]c(C)c2c(=N)n1-c1cccc(Cl)c1C | 26.6% (active)
30 | Cc1cc(Br)cn2c(Cc3ccccc3C(F)(F)F)c(-c3ccc(Cl)cc3)nc12 | 7.64%
31 | Cc1ccc(S(=O)(=O)c2nnn3c2nc(N2CCN(c4ccccn4)CC2)c2ccccc23)cc1 | 65.4% (active)
32 | COc1ccc(/C=C2\SC(=S)N(CCCC(=O)NC3CCCC3)C2=O)cc1OC | 31.3% (active)
33 | CCCCCn1nnnc1C1c2ccccc2C(=O)N1Cc1ccco1 (centres undefined) | -8.88%
34 | c1ccc(-c2cc(-c3nnc4sc(-c5ccccn5)nn34)[nH]n2)cc1 | 26.1% (active)
35 | CCCc1nc(SCC(=O)Nc2ccc(S(=O)(=O)N(C)C)cc2)c2ccccc2n1 | 18.2% (active)
36 | COc1ccc(-c2csc3ncnc(N4CCN(S(=O)(=O)c5ccccc5C#N)CC4)c23)cc1 | 14.6%
37 | Cc1ccc(-c2nc3c(C)cc(Br)cn3c2Cc2ccccc2)cc1 | 14.9% (active)
38 | Cc1cc(=O)oc(C)c1C(=O)N1CCCCC1 | -0.804%
39 | COc1ccc(-n2ncc3c(N4CCc5ccccc54)ncnc32)cc1 | 40.6% (active)
40 | COC(=O)c1ccc(NC(=O)c2cc(Cl)ccc2OC)cc1 | 32.8% (active)

Row | Structure (SMILES) | activation
41 | COc1ccccc1CC1(C)C(=O)Nc2ccc(OC(F)(F)F)cc21 (centres undefined) | 60.9% (active)
42 | Cc1cc2cc3c(cc2nc1SCC(=O)Nc1c(C)cccc1C)CCC3 | 16.2%
43 | COc1cc(OC)cc(-c2nc(=S)n3ccsc3n2)c1 | 2.77%
44 | CCOC(=O)c1c(NC(=O)CN2C(=O)NC3(CCC(C)CC3)C2=O)sc(C)c1CC (centres undefined) | 11%
45 | Cc1cc(NC(=O)CSc2nc3cc(Cl)ccc3c(=O)n2Cc2ccco2)no1 | 16.1%
46 | CCN(CC)c1ccc2cc(C(N)=O)/c(=N\NC(=O)c3ccncc3)oc2c1 | 25.4% (active)
47 | NC(N)=Nc1nc2ccc(Br)cc2c(=O)[nH]1 | 21.2% (active)
48 | CCOC(=O)C1=C(c2ccccc2)O/C(=C(/C(=O)OC)C(F)(F)F)S1 | 0.229%
49 | CC(=O)c1ccc(S(=O)(=O)N2CCN(c3nc4c(C)c(C)ccc4cc3C#N)CC2)cc1 | 181% (active)
50 | O=C(NCc1ccc(Cl)cc1)c1cc2c(nc3sccn32)s1 | 19.2% (active)
51 | COCc1cc(C)nc(SCC(=O)Nc2cccc(C)c2)c1C#N | -4.78%
52 | Fc1c(F)c(C(F)(F)F)c(F)c(F)c1N1CCN(c2ccc3nnc(C(F)(F)F)n3n2)CC1 | 40% (active)
53 | Oc1ccc2ccc3cccc[n+]3c2c1 | 41.7% (active)
54 | COCCCNc1nc2c(-c3cccc(C)c3)nnn2c2ccc(Cl)cc12 | 28.8% (active)
55 | O=C(Nc1nnc(-c2ccccc2F)s1)c1ccccc1F | 25.2% (active)
56 | Cc1cc(C)c2nc(SCC(=O)N(C)C3CCS(=O)(=O)C3)cc(C)c2c1 (centres undefined) | 34.9% (active)
57 | CCOc1ccc2cc(C#N)c(SCC(=O)OC)nc2c1 | 90.1% (active)
58 | CCc1ccc2c(c1)cc(CN(C(=S)Nc1ccccc1Cl)C1CC1)c1nnnn12 | 2.01%
59 | O=C(CCn1c(SCC(=O)c2ccccc2)nc2ccccc2c1=O)NCc1ccc(F)cc1 | 36.3% (active)
